# High-throughput results: PubChem BioAssay, several laboratories
# Calb FLC: affects C. albicans growth with fluconazole | C. albicans CaCi-2 (fluconazole-resistant clinical isolate) + fluconazole, Alamar Blue growth, 48 h | growth inhibition, % (test concentration not listed) | 300,000 tested, 0.57% active | AID 1979;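 active means growth inhibition above about 58% in most replicates, limit read from the data, passing the limit was not always enough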;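 further: all wells also contain fluconazole at 8 µg/ml as a sub-toxic cotreatment; 0% = median of DMSO wells and 100% = median of geldanamycin control wells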
# TPT1 inhibitor: blocks Candida albicans tRNA 2'-phosphotransferase. recombinant caTPT1, FP RNA substrate dephosphorylation. inhibition, % at 5 µM. 300,000 tested, 0.81% active. AID 1962;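 active means inhibition above the mean of all tested compounds plus 3 SD, set per screening campaign, cut at about 24% in these data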;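 further: plate controls were DMSO alone for no effect and ferristatin control at 100 nM for full effect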
# Rpn11 block: Rpn11 (human) deubiquitinase inhibition; O00487; human 26S proteasome, Ub4-pepOG fluorescence polarization; 20S core pre-blocked with epoxomicin; 360,000 tested, 0.59% active; inhibition, % at 20 µM;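 active means inhibition at 20 µM, scaled to each plate's controls, above about 33%, limit read from the data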
# Target sequence (O00487 whole entry, looked up): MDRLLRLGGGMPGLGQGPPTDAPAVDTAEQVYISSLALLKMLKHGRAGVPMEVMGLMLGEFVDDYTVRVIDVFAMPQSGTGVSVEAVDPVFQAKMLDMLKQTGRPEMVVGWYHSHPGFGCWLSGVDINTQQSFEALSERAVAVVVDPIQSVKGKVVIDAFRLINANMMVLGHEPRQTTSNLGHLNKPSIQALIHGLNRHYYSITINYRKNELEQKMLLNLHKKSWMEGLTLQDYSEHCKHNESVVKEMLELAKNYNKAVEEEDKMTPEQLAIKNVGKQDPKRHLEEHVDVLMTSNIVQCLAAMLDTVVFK
# Rin1 Abl inh: human Rin1-Abl interaction inhibition. P00519+Q13671. TR-FRET Rin1/Abl binding, biochemical. inhibition, % at 7.35 µM. 360,000 tested, 0.4% active. AID 588664; in the data active means inhibition above about 5%, passing the limit was not always enough
# IDE inh: inhibits human insulin-degrading enzyme in HEK cells; P14735; FAbetaB cleavage, fluorescence polarization; inhibition, % at 5.59 µM; 320,000 tested, 0.41% active;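 active means percent inhibition above the average of all tested compounds plus 3 SD, set per screening campaign, cut at about 16% in these data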;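 further: IDE supplied by intact live HEK cells; FP after avidin binding of uncleaved biotin substrate so inhibition keeps polarization high; 0% = DMSO wells and 100% = 60 µM reference IDE inhibitor Ii1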
# IDE act: activators of human insulin-degrading enzyme in cells. HEK cells, FAbeta-B cleavage, fluorescence polarization; 0% vehicle, 100% cell-free pure enzyme wells. activation, % at 5.96 µM. 340,000 tested, 0.073% active. AID 493087;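 active means activation above the mean of all tested compounds plus 3 SD, set per screening campaign, cut at about 17% in these data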
# Rpn11 inh conf: confirmation of human proteasome Rpn11 inhibitors. shares compounds with Rpn11 block. purified human 26S proteasome, Ub4-pepOG fluorescence polarization; proteasome pretreated with epoxomicin. inhibition, % at 20 µM. 1,900 tested, 29% active. AID 602318
# MMP-2 inh: blocks human MMP-2, flagging nonselective RPN11 hits | 1,900 tested, 4% active | AID 602330 | recombinant MMP-2, FRET peptide cleavage fluorescence | inhibition, % at 20 µM | shares compounds with Rpn11 block;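 further: human MMP-2 activated beforehand with APMA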
# Thrombin FP: thrombin (bovine) inhibition counter-screen. shares compounds with Rpn11 block. bovine thrombin cleavage of Ub4-pepOG, fluorescence polarization. inhibition, % at 20 µM. 1,900 tested, 13% active;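 active means mean inhibition at least 40% at 20 µM, or signal 3 deviations below plate average, so some actives read negative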;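 further: plate controls were thrombin with DMSO for no effect and buffer wells lacking thrombin for full effect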
# * hit, by the source's call; nt = no result given. Most compounds without a hit are left out; they make up all but 2.3% or so of the library. Unless noted, no stated cut-off is given here; in the data, active means inhibition above about 40%; inactive means the rest.
SMILES,Calb FLC,TPT1 inhibitor,Rpn11 block,Rin1 Abl inh,IDE inh,IDE act,Rpn11 inh conf,MMP-2 inh,Thrombin FP
NS(=O)(=O)c1cccc(C(=O)NC2CCSc3ccccc32)c1 (stereo not drawn),-1,-2,-4,-2,6,1,nt,nt,nt
COc1ccc(Cl)cc1NC(=O)c1cc(-c2ccco2)on1,1,10,46*,2,0,-3,12,-15,2
COc1ccc(C)cc1NC(=S)NNC(=O)c1ccccc1Cl,nt,-2,8,-2,0,4,nt,nt,nt
O=c1cc(-c2cccc(F)c2)oc2ccccc12,nt,nt,41*,-2,nt,0,-19,5,-14
Cc1cccc(N2C(=O)N3[C@@H]4c5ccccc5OC[C@@H]4[C@@H](c4ccccc4)[C@@]3(C)C2=O)c1,7,-3,-5,0,3,-2,nt,nt,nt
CCCn1c(SC/C(O)=C(\C#N)c2nc3ccccc3[nH]2)n[nH]c1=O,20,13,39*,3,-9,-3,34,-10,30
O=C(Nc1ccc(Cl)cc1)c1cncs1,-6,4,4,-1,3,4,nt,nt,nt
Cc1sc2nc[nH]c(=O)c2c1-c1ccc(Cl)cc1,-53,5,-2,3,1,1,nt,nt,nt
Cc1[nH]c2ccccc2c1/C=N/NC(=O)c1cccc([N+](=O)[O-])c1,13,3,2,1,3,nt,nt,nt,nt
COc1ccc(-c2cc(C(=O)Nc3cc(Br)ccc3O)no2)cc1,4,-5,55*,1,1,1,17,-19,-2
COc1ccc(C(=O)NCCc2ccccc2)cc1OC,7,-1,2,-1,1,1,nt,nt,nt
CCOc1ccc(/C=C2\SC(=S)N(CCC(=O)Nc3cccc(C(=O)O)c3)C2=O)cc1,-5,-3,0,-1,-1,1,nt,nt,nt
Cc1cc(C)cc(NC(=O)C(OC(=O)c2ccc(NC(=O)CC#N)cc2)c2ccccc2)c1 (stereo not drawn),-4,11,48*,1,-1,4,25,-20,17
Cc1ccc(S(=O)(=O)CC2CSc3nc(N)cc(=O)n32)cc1 (stereo not drawn),3,-1,-1,-2,3,0,nt,nt,nt
COc1cc2c(C#CCO)c(-c3ccc(C#N)cc3)oc(=O)c2cc1OC,nt,nt,56*,-3,8,-3,19,-30,4
COc1ccc(N2C(=O)c3ccccc3NC23CCCC3)cc1,0,-2,37*,3,3,5,-5,-36,0
CC1CCCN(S(=O)(=O)c2ccc(NC(=O)C3CCN(C(=O)C(C)(C)C)CC3)cc2)C1 (stereo not drawn),nt,nt,3,6,6,4,nt,nt,nt
C[C@H](CO)N1C[C@H](C)[C@@H](CN(C)Cc2ccc(Cl)c(Cl)c2)Oc2c(NS(=O)(=O)c3cn(C)cn3)cccc2C1=O,nt,nt,0,2,5,2,nt,nt,nt
COc1ccc(CCn2c(N)c(C(=O)NCc3ccco3)c3nc4ccccc4nc32)cc1,14,4,41*,-2,-3,4,-2,31,25
Cc1cc(C)c(C#N)c(SCC(=O)c2ccccc2)n1,-55,0,-2,3,2,0,nt,nt,nt
NC(=O)COc1ccc(/C=N\NC(=O)c2ccc(-c3ccccc3)cc2)cc1,-1,-2,125*,-1,1,2,3,-10,-2
COc1ccccc1NC(=O)CC1S/C(=N/N=C2\CCCc3ccccc32)NC1=O (stereo not drawn),13,-3,2,1,2,5,nt,nt,nt
CCCCCCCCN1[C@@H](CC(=O)OC)c2cc(F)ccc2S1(=O)=O,-2,-1,56*,1,0,3,10,-9,5
CC(=O)Nc1ccc(C(=O)N2CCCC(c3cc(C(=O)Nc4ccccc4Cl)no3)C2)cc1 (stereo not drawn),nt,nt,-2,-3,nt,nt,nt,nt,nt
O=C1CCCN1CCCNc1nc2c(S(=O)(=O)c3ccccc3)nnn2c2ccc(Cl)cc12,-11,3,44*,-1,-3,2,-6,-8,12
SMILES,Calb FLC,TPT1 inhibitor,Rpn11 block,Rin1 Abl inh,IDE inh,IDE act,Rpn11 inh conf,MMP-2 inh,Thrombin FP
Cc1cc2nc(CS)[nH]c2cc1C,14,6,50*,1,-1,-2,53*,14,1
O=C(CSc1nnc(COc2ccc(Cl)cc2Cl)o1)Nc1ccccn1,2,1,0,4,-8,3,nt,nt,nt
Cc1cc(C)n(-c2nc3ccccc3s2)n1,-23,-1,-1,3,-1,-1,nt,nt,nt
COc1cc(/C=C/C(=O)NCc2cccnc2)cc(OC)c1OC,3,0,-4,-4,1,7,nt,nt,nt
CCc1ccc(NC(=O)CS(=O)CC(=O)Nc2ccc(N3CCOCC3)cc2)cc1 (stereo not drawn),-2,0,52*,-4,-11,0,7,-22,-21
C/C(=N\Nc1nc(-c2cc(C)ccc2C)cs1)c1cc2ccccc2oc1=O,-2,3,5,-1,2,3,nt,nt,nt
Cc1nc(SCc2nc3cc(Cl)c(F)cc3[nH]2)c2oc3ccccc3c2n1,nt,nt,75*,-4,7,-8,64*,-7,36
C=CCOc1ccccc1CN1CCC(Oc2cc(C(=O)NC3CC3)ccc2OC)CC1,-1,nt,7,0,nt,1,nt,nt,nt
S=c1[nH]nc(-c2cc(-c3ccccc3)n[nH]2)n1/N=C/c1ccc(Cl)c(Cl)c1,0,0,58*,-5,3,-1,55*,15,-15
Cn1c(=O)c(C(=O)COC(=O)c2cc(-c3ccco3)nc3ccccc23)c(N)n(Cc2ccccc2)c1=O,-4,23,nt,nt,-1,nt,nt,nt,nt
COc1cc(OC)c(N(C)S(=O)(=O)c2cccc(C(=O)OCC(=O)N(C)Cc3ccccc3)c2)cc1Cl,nt,nt,-8,-1,nt,1,nt,nt,nt
Cc1cc(NC(=O)CN2C(=O)/C(=C/c3ccccc3F)SC2=S)no1,6,3,19,4,13,1,nt,nt,nt
Cc1nnsc1C(=O)NC1CCCc2c1cnn2-c1ccc(F)cc1F (stereo not drawn),-5,3,42*,0,-3,3,12,-48,-3
COc1cccc(CN2c3ccc(Br)cc3C(=O)CS2(=O)=O)c1,nt,nt,94*,4,6,0,-5,-25,-10
